This passage reports growth results from PubChem BioAssay (NCI).

Common to all, as to test: NCI-60 one-dose screen, 48 h (100 = growth as untreated, 0 = no growth, -100 = all killed)
What all share (settings): 10 µM unless noted

The test system of assay [1] is HCT-15 colon.
Assay [2] relates to HT29 colon.
Assay [3] deals with SNB-75 CNS.
Assay [4] relates to SNB-19 CNS.
Assay [5] relates to U251 CNS.
The test system of assay [6] is PC-3 prostate.
In assay [7] the test system is SK-MEL-5 melanoma.
Assay [8] concerns UACC-62 melanoma.
The test system of assay [9] is LOX IMVI melanoma.
In assay [10] the test system is SK-MEL-28 melanoma.

Structures are written as SMILES. This is part of a sample that, as a whole, favours compounds with a hit. Of some 83,000 tested, about 20% had one in any assay.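 Each cell line was grown in a 96-well plate and treated with one concentration of compound for 48 hours. Values below 10 were considered active.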 Unmarked numbers belong to inactive results. The source made the active and inactive calls.

For the compound `CCCC(=O)O[C@@H]1C[C@H]2C[C@@H](O[C@@H]3O[C@@H](C)[C@@H](O)[C@@H](O)[C@H]3OC)C[C@@H](C[C@@H](C)/C=C/C=C\C[C@@H]3O[C@@H](C[C@@H]3C)[C@@H](O)C[C@H]3C[C@@]1(O)C(=O)O3)O2`, the growth in assay [1] is 54.3%; in assay [2] it was 60%; in assay [3] it was 55.4%; in assay [4], 52.4%; in assay [5] it was 35.6%; in assay [6], 33%. Moreover, the growth was 19.5% in [7], 62.5% in assay [8], 62.5% in [9] and 71.5% in [10].
As to `Cc1sc2c(c1C)C(c1ccc(Cl)cc1)=N[C@@H](CC(=O)OC(C)(C)C)c1nnc(C)n1-2`, the growth in [1] was 12.9%; in assay [2], 18%; in [3], 18.6%; in assay [4], 45.4%; in assay [5], 52.4%; in assay [6] it was 53.3%. The growth was 21.1% in [7], 26.9% in assay [8], 7.81% (active) in [9] and 38.4% in assay [10].
Regarding `CC(=O)Nc1ccc(NC(=O)c2ccc([As](O)O)cc2)cc1`, the growth in assay [1] was 85%; in [2], 112%; in [3], 89.4%; in [4], 92.9%; in [5] it was 56.5%; in assay [6], 100%. Further, the growth is 98.1% in [7], 78.3% in [8], 76.4% in assay [9] and 118% in assay [10].
As to `CCC[CH2][Sn]([CH2]CCC)([CH2]CCC)[O]c1ccc(Cl)cc1Cl`, the growth in assay [1] is -62.5% (active); in [2], -52.3% (active); in [3], -93.6% (active); in [4] it was -81% (active); in assay [5], -74% (active); in assay [6] it was -70% (active). In addition, the growth was -99.8% (active) in [7], -88.4% (active) in assay [8], -81.4% (active) in assay [9] and -96.9% (active) in [10].
Regarding `N#CC1(C#N)C(c2ccc(N(CCCl)CCCl)cc2)OC23CCCCC2C1(C#N)C(=N)O3` (stereo not given), the growth in [1] was 90.6%; in assay [2] it was 106%; in [3], 63.3%; in assay [4], 84.4%; in assay [5] it was 75.8%; in assay [6], 74.8%. Moreover, the growth is 83.3% in [7], 53.2% in assay [8], 68.6% in assay [9] and 111% in [10].
`Brc1ccc2c(c1)c(-c1nc(-c3c[nH]c4ncccc34)cs1)cn2CCN1CCCCC1`: the growth is 20.8% in assay [1]; 27.4% in assay [2]; 67.7% in assay [3]; 90% in assay [4]; 42% in [5]; 51.4% in assay [6]. Besides, the growth in [7] is 68.2%; in assay [8], 78.2%; in assay [9], 65.4%; in assay [10] it was 106%.
Consider `O=[N+]([O-])c1cc([N+](=O)[O-])c(Nn2c3ccccc3c3ccccc32)c([N+](=O)[O-])c1`, for which the growth in assay [1] is 2.82% (active); in [2], -4.7% (active); in assay [3], -19.7% (active); in assay [4], 25.8%; in assay [5] it was 8.04% (active); in assay [6] it was -10.5% (active). The growth in assay [7] was -75.9% (active); in assay [8], -16.7% (active); in [9] it was 7.47% (active); in [10], 11.9%.
With `CN1C(=O)C(=Cc2cn(Cc3ccccc3)c3ccccc23)C(=O)N(C)C1=O`, the growth was 93% in assay [1]; 89.5% in assay [2]; 60.1% in assay [3]; 90% in assay [4]; 82.8% in [5]; 84.8% in assay [6]. Further, the growth in assay [7] is 63.4%; in [8], 34%; in assay [9], 82.6%; in assay [10], 99.3%.
Consider `COC(=O)[C@@H](C)C[C@H](Cc1ccccc1)NC(=O)c1nc([C@@H](C[C@H](C(C)C)N(C)C(=O)[C@@H](NC(=O)[C@H]2CC(=O)CCN2C)C(C)C)OC(C)=O)sc1C(C)C`, for which the growth in [1] is 8.84% (active); in assay [2], -9.41% (active); in assay [3], 15.7%; in assay [4], 21.2%; in [5] it was 12.1%; in assay [6] it was 24.3%. The growth in assay [7] is -14.3% (active); in [8] it was 36.4%; in assay [9] it was 14.7%; in assay [10] it was 51.8%.
With `COC(=O)C12CC(NC(=O)c3csc([C@@H](C[C@H](C(C)C)N(C)C(=O)[C@@H](NC(=O)[C@H]4CCCCN4C)C4CC4)OC(C)=O)n3)(C1)C2`, the growth in [1] is 14.1%; in assay [2], -8.13% (active); in assay [3] it was 43.4%; in [4] it was 39.6%; in [5], 11.8%; in [6], 23.4%. For the same compound, the growth is -22.5% (active) in assay [7], 58.6% in assay [8], 15.7% in assay [9] and 60.1% in assay [10].
In the case of `CC1=C(CN)C2=C(C)C3(CC3)[C@@](C)(O)C(=O)C2=C1`, the growth was 96.4% in [1]; 94.5% in assay [2]; 57.7% in [3]; 83.2% in assay [4]; 84% in [5]; 88.3% in assay [6]. Also, the growth in assay [7] is 98.8%; in [8], 97%; in [9] it was 91.6%; in assay [10], 94.8%.
For `CC(CC1CCCCC1)NCc1ccccc1` (stereo not given), the growth in assay [1] is 94.4%; in assay [2], 93.2%; in [3], 100%; in [4], 100%; in assay [5] it was 106%; in [6], 88.6%. For the same compound, the growth in assay [7] is 99.1%; in assay [8], 93.3%; in [9], 83.7%; in [10] it was 103%.
Turning to `O=c1[nH]c2ccc([N+](=O)[O-])cc2c(=O)o1`, the growth in assay [1] is 99%; in [2], 113%; in assay [3] it was 113%; in assay [4] it was 102%; in [5] it was 106%; in assay [6], 92.8%. Also, the growth is 95.3% in assay [7], 100% in [8], 99.9% in assay [9] and 105% in assay [10].
